Data published in the supplement of paper PMC6805474.

Test system: Schistosoma mansoni schistosomula (NMRI)
Experiment: phenotypic severity score (0-4); higher = more antischistosomal effect, active = 2 or more
Details: 24 h; 10 µM
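Further: visual microscopic scoring of shape, motility and density changes versus 0.5% DMSO solvent controls, one point per descriptor, degeneracy or death scored 4, mean of duplicate wells.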

| SMILES | phenotypic severity score |
| --- | --- |
| Cc1cc(O)nc(-n2nc(C)cc2C)n1 | 0 (inactive) |
| N=C(N)c1ccc(OCCCCCOc2ccc(C(=N)N)cc2)cc1 | 0 (inactive) |
| O=C(Nc1ccc(N2CCNCC2)cc1)c1ccn2ncc(-c3cccc(Cl)c3)c2n1 | 2 (active) |
| Cc1ccc(S(=O)(=O)N2CCN(C(=O)c3cc(-c4ccccc4)[nH]n3)CC2)cc1 | 2 (active) |
| c1csc(-c2cnc3sc(NCC4CCOCC4)nn23)c1 | 0 (inactive) |
| Brc1cncc(-c2cc(NCCCn3ccnc3)nc(-c3ccccc3)n2)c1 | 1 (inactive) |
| O=C(NC1=NCCS1)c1sc2cc(F)ccc2c1Cl | 0 (inactive) |
| O=C(NCCc1c[nH]c2ccccc12)c1cc2ccccc2oc1=O | 1 (inactive) |
| CCc1ccc(S(=O)(=O)Nc2cc(CN3CCN(CCC(C)C)CC3)ccc2C)cc1 | 1 (inactive) |
| Clc1ccc(CN2CCN(C3=NCCN3)CC2)cc1Cl | 1 (inactive) |
| CC(c1cc(Cl)cc(Cl)c1)N(C)c1ncc2c(N)nc(N)nc2n1 (configuration not stated) | 0 (inactive) |
| Nc1ncc(-c2ccc(C(F)(F)F)nc2)cc1-c1ccc(C(F)(F)F)nc1 | 0 (inactive) |
| FC(F)(F)c1nnc2ccc(Cl)nn12 | 1 (inactive) |
| O=C(c1ccc(NCCO)cc1)C1C[C@H]1c1ccc(Cl)cc1 (some centres not stated) | 0 (inactive) |
| NCC(=O)N1CCn2c(nc(-c3ccccc3)c2Nc2ccc3c(c2)OCO3)C1 | 0 (inactive) |
| C[C@H]1COc2c(N3CCN(C)CC3)c(F)cc3c(=O)c(C(=O)O)cn1c23 | 0 (inactive) |
| COc1ccc(CCN2CCC(NCc3cccc(N(C)C)c3)CC2)cc1 | 0 (inactive) |
